Records with an inconclusive call do not appear. Activity calls are given as the source filed them. Rule for the calls: active = hit-call score of the fitted dose curve at least 0.9, where 1 is the maximum; inconclusive = response in the unintended direction; inactive = score below 0.9.
Each molecule was assayed on 5-hydroxytryptamine receptor 2C (pig) (assay: NVS_GPCR_p5HT2C: NovaScreen (NVS) G Protein-Coupled Receptor Assay for pig Serotonin, 5-Hydroxytryptamine Receptor 2C (5HT2C) (AID 2283288)).
Description: NVS_GPCR_p5HT2C is a biochemical, single-readout assay that uses extracted gene-proteins from Pig choroid plexus membranes in a tissue-based cell-free assay. Measurements were taken 1 hour after chemical dosing in a 48-well plate.NVS_GPCR_p5HT2C is one of one assay component(s) measured or calculated from the NVS_GPCR_p5HT2C assay. It is designed to make measurements of radioligand binding, a form of binding reporter, as detected with scintillation counting signals by Filter-based radiodetection technology.Data from the assay component NVS_GPCR_p5HT2C was analyzed into 1 assay endpoint. This assay endpoint, NVS_GPCR_p5HT2C, was analyzed in the positive analysis fitting direction relative to DMSO as the negative control and baseline of activity. Using a type of binding reporter, loss-of-signal activity can be used to understand changes in the binding as they relate to the gene HTR2C. Furthermore, this assay endpoint can be referred to as a primary readout, because the performed assay has only produced 1 assay endpoint. To generalize the intended target to other relatable targets, this assay endpoint is annotated to the gpcr intended target family, where the subfamily is rhodopsin-like receptor.
Binding assays used specific radioligands (tritiated, iodinated) with non-radioactive competitive displacement ligands in agonist or antagonist protocols (as indicated) and various reference compounds and inhibitors to titrate specific binding to receptors and transporters. Most enzyme assays (CYPs, kinases, phosphatases, proteases, HDACs) used recombinant protein and specific substrates (fluorescence mostly, some colorimetric and radioactive) and inhibitors, followed by a biochemical separation of substrate and product. All assays for the biochemical HTS were initially run in duplicate at a single concentration (10 uM for CYP450 assays and 25 uM for all others). […] Each assay was run with positive and negative controls, and concurrent controls on every plate. The follow-up (secondary) screen tested active chemical-pairs in concentration series, as well as a few additional assays not tested in the primary screen, some selected negative inactives, and several cases re-run in the concentration series for confirmatory purposes.

Question: How did the AC50 turn out when Fc1ccccc1[C@@H](F)COC1CCC(Nc2ncnc3[nH]ncc23)CC1 (some centres not stated) was run?
Answer: The AC50 was 7.93 µM (active).

Question: With COc1cccc(-c2ccc(/C=C\CN3CCCCCC3)cc2Cl)c1 as the molecule, how does the AC50 read?
Answer: Its AC50 is 11.8 µM (active).

Question: CC(C)(O)c1coc(S(=O)(=O)NC(=O)Nc2c3c(cc4c2CCC4)CCC3)c1 was tested. Which AC50 did it give?
Answer: The AC50 was 25 µM (active).

Question: With Cn1c(=O)c2c(ncn2C)n(C)c1=O as the molecule, how does the outcome read?
Answer: Its outcome is “inactive”.

Question: How did the AC50 turn out when CCOC(=O)c1ccc(C2CCC(NC[C@H](O)COc3ccc(O)c(NS(C)(=O)=O)c3)CC2)cc1 (some centres not stated) was run?
Answer: The AC50 was 19.5 µM (active).

Question: With CCCCCCc1ccc(O)cc1O as the molecule, how does the AC50 read?
Answer: The AC50 was 16.7 µM (active).

Question: CCOC(=O)COc1ccc2c(c1)CC(NCC(O)c1cccc(Cl)c1)CC2 (configuration not stated) was tested. Which AC50 did it give?
Answer: Its AC50 is 13.2 µM (active).

Question: How did the outcome turn out when O=C(O)CC(O)C(=O)O (configuration not stated) was run?
Answer: The outcome was “inactive”.

Question: Which AC50 does the source give for Cc1[nH]cnc1C[C@H]1CCc2c(C)c3ccccc3n2C1=O here?
Answer: The AC50 was 0.116 µM (active).

Question: Which outcome does the source give for O=P(OC(CCl)CCl)(OC(CCl)CCl)OC(CCl)CCl here?
Answer: Its outcome is “inactive”.

Question: COC(=O)c1c(Cl)c(Cl)c(C(=O)OC)c(Cl)c1Cl was tested. Which outcome did it give?
Answer: Its outcome is “inactive”.

Question: Oc1ccc2c(c1)-c1ccccc1C2 was tested. Which AC50 did it give?
Answer: The AC50 was 4.27 µM (active).
